RBX1-CUL1 inh = inhibitors of human ROC1-CUL1 ubiquitin ligase activity; E3 ubiquitin-protein ligase RBX1 (Homo sapiens) + Cullin-1 (Homo sapiens), P62877+Q13616; actives 0.6% (n = 140,000); AID 1347404, 2020; inhibition, % at 10 µM; in vitro K48 di-Ub FRET, acceptor:donor ratio, 45 min; in the data active means inhibition above about 25%
Target sequence (P62877 whole entry, looked up): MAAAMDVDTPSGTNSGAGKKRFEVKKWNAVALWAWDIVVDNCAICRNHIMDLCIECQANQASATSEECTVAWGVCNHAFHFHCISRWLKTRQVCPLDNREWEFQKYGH
Target sequence (Q13616 whole entry, looked up): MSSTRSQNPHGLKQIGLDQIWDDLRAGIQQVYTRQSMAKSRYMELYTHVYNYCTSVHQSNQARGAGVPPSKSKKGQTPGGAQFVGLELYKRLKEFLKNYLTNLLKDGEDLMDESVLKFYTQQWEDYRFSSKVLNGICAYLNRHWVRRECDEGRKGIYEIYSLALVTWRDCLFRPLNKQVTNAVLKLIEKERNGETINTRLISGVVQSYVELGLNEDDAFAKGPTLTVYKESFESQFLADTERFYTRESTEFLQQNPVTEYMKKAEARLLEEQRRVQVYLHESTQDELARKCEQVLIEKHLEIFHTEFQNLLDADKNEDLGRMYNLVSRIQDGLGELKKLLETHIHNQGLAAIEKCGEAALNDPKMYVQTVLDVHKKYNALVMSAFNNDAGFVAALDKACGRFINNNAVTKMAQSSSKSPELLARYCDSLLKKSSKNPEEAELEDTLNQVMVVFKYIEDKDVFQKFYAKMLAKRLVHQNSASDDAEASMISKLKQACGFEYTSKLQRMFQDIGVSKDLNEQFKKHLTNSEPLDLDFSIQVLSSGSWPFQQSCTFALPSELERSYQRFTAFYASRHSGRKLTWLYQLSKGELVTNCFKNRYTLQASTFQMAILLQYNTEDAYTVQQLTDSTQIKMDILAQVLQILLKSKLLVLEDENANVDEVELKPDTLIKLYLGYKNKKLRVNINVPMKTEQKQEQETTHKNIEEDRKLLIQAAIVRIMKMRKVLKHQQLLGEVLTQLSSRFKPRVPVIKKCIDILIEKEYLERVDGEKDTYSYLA
* marks the source's active call; other numbers are inactive results. The sample as a whole holds a higher share of hits than the screen did.

SMILES	RBX1-CUL1 inh
CCOc1ccc(N=C2S/C(=C\c3ccc(OCC(=O)O)c(OC)c3)C(=O)N2CC)cc1	1
CSc1nc(N)nn1S(=O)(=O)c1cc(Cl)ccc1Cl	6
c1ccc2c(c1)cc(N1CCCC1)c1ccccc12	90*
CCOc1ccc(-n2c(CCN3CCOCC3)n[nH]c2=S)cc1	-3
COc1ccc(CC(=O)NC(=S)Nc2ccc(Cl)cc2Cl)cc1	-4
CN1CCN(c2cc3ccccc3c(=O)c3ccccc23)CC1	-3
CN1C(=O)C=C(c2ccccc2)CC1=O	99*
COc1cc2c(cc1OC)C(=O)CCS2	0
CC(C)n1cc(NC(=O)c2ccc(C3CCCN3)s2)nn1 (stereo not drawn)	1
CCN=C1CC=C(Br)C=C(C(=O)/C=C/c2ccc(F)cc2)C1=O	27*
COc1cc(-c2c(F)c(F)c(F)c(F)c2F)nc(N)n1	35*
Cc1ccc(C(=O)O)c2c1N[C@@H](c1ccccc1F)[C@H]1CC=C[C@@H]21	33*
CC(C)c1cc(/C=C2\OC(=O)c3ccccc32)cc(C(C)C)c1O	-9
CC(=O)Oc1cccc(/C=C2/C(=O)NN(c3ccc(F)cc3)C2=O)c1	20
CCN(CC)Cc1nc2nc[nH]c2c(=O)[nH]1	2
CCOc1cc(C(c2c(C)[nH][nH]c2=O)c2c(C)[nH][nH]c2=O)cc(I)c1OC	-8
CC(O)CNCc1ccc(-c2ccc(Cl)cc2Cl)o1 (stereo not drawn)	4
CN1CCN(c2cnn(CCC(=O)N3CCCC3)c(=O)c2)CC1	1
O=C(CSc1cnn(-c2ccccc2)c(=O)c1Cl)c1ccc(Br)cc1	8
CCOc1ccc(CNC(CC)CO)cc1Cl (stereo not drawn)	8
CCOc1cc(/C=C2\SC(=S)N(c3ccccc3)C2=O)ccc1OCc1ccc(Cl)cc1Cl	-8
CCN=C1CC=C(Br)C=C(C(=O)/C=C/c2ccc(OC)cc2)C1=O	16
Cc1ccc(S(=O)(=O)n2cc(Cc3ccsc3)c3ccccc32)cc1	0
O=C(Cc1cccs1)Nc1ccc(Cc2cccc(NC(=O)Cc3cccs3)c2C(=O)O)cc1C(=O)O	27*
COc1cc(/C=C2/C(=O)NN(c3ccc(Cl)cc3)C2=O)ccc1OCc1ccc(F)cc1	0
SMILES	RBX1-CUL1 inh
Cc1ccccc1OCC(=O)NC(C(=O)N/N=C/c1ccc(OCc2ccccc2C#N)cc1)C(C)C (stereo not drawn)	96*
S=c1[nH]nc(-c2ccco2)n1-c1ccccc1	9
Cc1c(C(=O)O)cccc1-n1c(C)cc(/C=N/Nc2ccc([N+](=O)[O-])cn2)c1C	82*
CC1=C(C#N)c2nc(N)c(C#N)c(C)c2/C1=C\c1ccc(OCc2cccc(C(=O)O)c2)cc1	98*
Cc1cc(N2CCC(C(N)=O)CC2)c2nncn2n1	1
CCc1ccc(C(=O)N2CCN(c3cccc(Cl)c3)CC2)cc1	0
Cc1cc(O)ccc1NC(=O)COc1cccc2ccccc12	3
Nc1nc2ccc(N)c(Cl)c2c(=O)[nH]1	-5
CC1=NN(c2nc(-c3ccccc3)cs2)C(=O)C1N=Nc1ccc(Br)cc1 (stereo not drawn)	0
CNC(=O)c1ccc2c(c1)CCN2S(=O)(=O)c1ccccc1	-3
CCOC(=O)C(Cc1csc2ccccc12)(Cc1csc2ccccc12)C(=O)OCC	-3
O=C(O)C(Cc1ccccc1)NS(=O)(=O)c1cccs1 (stereo not drawn)	-1
CC1CN(C(=O)/C=C/c2ccc(F)cc2)C(C)CN1C(=O)/C=C/c1ccc(F)cc1 (stereo not drawn)	-2
COc1ccc(N2C(=O)/C(=C/c3cc(C)n(-c4ccc(Cl)c(C(=O)O)c4)c3C)C(=O)NC2=S)c(OC)c1	79*
C#CCSc1nc2c(c(=O)n1Cc1ccccc1)C1(CCCCC1)Cc1ccccc1-2	-7
OCC1CCCN(C(=S)Nc2ccc(F)cc2)C1 (stereo not drawn)	-2
Cc1cccc(OCC(=O)NCC(=O)N/N=C/c2ccc(-c3ccc(C(=O)O)cc3)o2)c1	11
Cc1ccc(NC(=O)CSC2=NC(=O)CC(=N)N2CCc2ccccc2)cc1	12
CCOc1cc(C2C(C(=O)c3cc4ccccc4o3)C(=O)C(=O)N2Cc2ccco2)ccc1O (stereo not drawn)	3
CCOc1ccccc1CNC(C)c1cnn(-c2cccc(F)c2)c1C (stereo not drawn)	-4
CN(C)c1ccc(/C=C2/OC(=S)NC2=S)cc1	26*
O=C(N/N=C\c1ccc(Sc2ccccn2)o1)c1ccccc1	-3
O=C(COc1ccc(Br)cc1/C=C1/C(=O)ON=C1c1ccccc1)Nc1ccccc1	43*
O=C(O)c1ccc(N2N=C(c3ccccc3)/C(=C/c3ccccc3)C2=O)cc1	7
C=CCN1C(=O)/C(=C/c2ccc(O)c(OC)c2)N=C1SCC(=O)NCc1ccccc1	7
SMILES	RBX1-CUL1 inh
Cc1cccc(N=C2NC(=O)C(Cc3ccccc3[N+](=O)[O-])S2)c1 (stereo not drawn)	-1
CC(=O)N=C1C(=O)c2ccccc2C(=O)C1NCCOc1ccccc1 (stereo not drawn)	-4
O=C1NN(c2ccc(Cl)c(Cl)c2)C(=O)/C1=C/c1ccc(Cl)cc1	78*
CC(C)(C)c1nnc2sc(SCC(=O)c3ccc(C4CCCCC4)cc3)nn2c1=O	-2
Cc1ccccc1N1C(=O)/C(=C/c2cccn2-c2cccc(C(=O)O)c2)C(=O)NC1=S	102*
COc1ccc2c(c1)C(N1CCN(CCO)CC1)Cc1cc(Cl)ccc1S2 (stereo not drawn)	-3
COc1ccc(CN2CCN(Cc3ccsc3)CC2CCO)c(F)c1 (stereo not drawn)	8
O=c1[nH]n(-c2cc(Cl)cc(Cl)c2)c(O)c1C=C1C=Nc2ccccc21	-1
CCc1ccccc1N1C(=O)/C(=C/c2cc(C)n(-c3ccncc3)c2C)C(=O)NC1=S	22
COc1cc(NC(=S)N2CCC(Cc3ccccc3)CC2)c(OC)cc1Cl	3
COc1ccc(Nc2nc(N)nc(CN3CCCCC3C)n2)cc1 (stereo not drawn)	-10
N#CC1=c2s/c(=C/c3cccc(C(F)(F)F)c3)c(=O)n2C(=N)C(C#N)C1c1cccc(C(F)(F)F)c1 (stereo not drawn)	-2
COC(=O)C1C(=N)OC2=C(C(=O)CC(C)(C)C2)C1c1ccccc1 (stereo not drawn)	-10
Nc1nc(-c2cccc(Br)c2)cs1	5
O=S(=O)(c1c(F)c(F)c(F)c(F)c1F)C(F)F	103*
COc1ccc(/C=C/C(=O)Nc2ccc(C)c(Cl)c2)cc1OC	2
O=C(NCc1ccccc1Cl)C1CCN(C(=O)c2ccccc2F)CC1	3
COc1cccc(C(C)N(C)C(=O)Cn2nnnc2CN2CCC(C)CC2)c1 (stereo not drawn)	2
OC(C#CC12CC3CC(CC(C3)C1)C2)c1ccccn1 (stereo not drawn)	12
COc1ccc(C(=O)Oc2ccc(C(c3c(C)[nH][nH]c3=O)c3c(C)[nH][nH]c3=O)cc2OC)cc1	13
COc1ccc2c(c1)CCc1sc(NC(=O)c3ccc(Cl)cc3)nc1-2	11

High-throughput results: PubChem, Pan Lab, Icahn School of Medicine at Mount Sinai
